In PubChem BioAssay AID1159580 (chemical genetic matrix, 2015):
Where “and” joins values, the source holds several entries; their conditions need not be identical. Equal entries are not always repeated. In all, about 5,500 compounds went through this assay and about 2,000 (36%) were called active. Roughly 18% stayed inconclusive and do not appear here. No stated cut-off is given here; in the data, active means normalized growth mostly below about 0.91 (no sharp cut-off); inconclusive means no clear call, values can overlap the other calls; inactive means mostly above about 0.92. The list shows a part of the results.

Assay: chemical genetic growth profiling, strain panel (AID 1159580);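 further: tested at 20 µM; growth read once vehicle control cultures reached saturation at 30 °C; 1 = growth at the plate median or of vehicle wells; lower values mean less growth of the strain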
Conditions: S. cerevisiae deletion strains, growth OD

Measured: normalized growth

C#C[C@]1(OC(C)=O)CCC2C3CCC4=CC(=O)CC[C@@H]4C3CC[C@@]21C (some centres not stated)
inactive: locus YAL013W, strain DEP1, hits give low values 0.97 | locus YAL021C, strain ccr4, hits give low values 0.988 | locus YAL026C, strain drs2, hits give low values 0.984 | locus YAL030W, strain snc1, hits give low values 0.986 | locus YBL061C, strain skt5, hits give low values 0.981 | locus YBR009C, strain hhf1, hits give low values 0.991 | locus YBR021W, strain FUR4, hits give low values 0.98 | locus YBR023C, strain chs3, hits give low values 0.976 | locus YBR171W, strain sec66, hits give low values 0.974 | locus YBR229C, strain ROT2, hits give low values 0.953 | locus YBR231C, strain swc5, hits give low values 1.01 | locus YBR279W, strain paf1, hits give low values 0.977 | locus YCL011C, strain gbp2, hits give low values 0.985 | locus YCL016C, strain dcc1, hits give low values 0.974 | locus YCL029C, strain bik1, hits give low values 0.96 | locus YCL069W, strain vba3, hits give low values 0.973 | locus YCR088W, strain abp1, hits give low values 0.99 | locus YDL005C, strain med2, hits give low values 0.971 | locus YDL035C, strain GPR1, hits give low values 0.972 | locus YDL040C, strain nat1, hits give low values 0.985 | locus YDL074C, strain BRE1, hits give low values 0.965 | locus YDL101C, strain DUN1, hits give low values 0.97 | locus YDL134C, strain PPH21, hits give low values 0.948 | locus YDL185W, strain tfp1, hits give low values 0.976 | locus YDL192W, strain arf1, hits give low values 0.961 | locus YDR001C, strain nth1, hits give low values 0.999 | locus YDR069C, strain doa4, hits give low values 0.969 | locus YDR101C, strain arx1, hits give low values 0.977 | locus YDR137W, strain rgp1, hits give low values 0.982 | locus YDR159W, strain sac3, hits give low values 0.936 | locus YDR162C, strain NBP2, hits give low values 0.961 | locus YDR195W, strain ref2 0.978 | locus YDR297W, strain sur2, hits give low values 0.994 | locus YDR318W, strain mcm21, hits give low values 0.941 | locus YDR334W, strain swr1, hits give low values 1.02 | locus YDR335W, strain msn5, hits give low values 0.978 | locus YDR388W, hits give low values 0.966 | locus YDR392W, strain spt3, hits give low values 0.828 | locus YDR502C, strain sam2, hits give low values 0.949 | locus YEL003W, strain gim4, hits give low values 1.01 | locus YEL037C, strain rad23, hits give low values 1 | locus YEL061C, strain CIN8 (second series), hits give low values 0.991 | locus YEL061C, strain CIN8, hits give low values 0.978 | locus YER015W, strain faa2, hits give low values 0.995 | locus YER016W, strain bim1, hits give low values 0.988 | locus YER110C, hits give low values 0.97 | locus YER111C, strain swi4, hits give low values 0.985 | locus YER155C, strain BEM2 (second series), hits give low values 0.975 | locus YER155C, strain BEM2, hits give low values 0.971 | locus YER167W, strain BCK2, hits give low values 0.974 | locus YFR010W, strain ubp6, hits give low values 1 | locus YGL078C, strain dbp3, hits give low values 0.989 | locus YGL086W, strain mad1, hits give low values 0.957 | locus YGL167C, strain pmr1, hits give low values 0.993 | locus YGL173C, strain kem1, hits give low values 0.989 | locus YGL227W, strain vid30, hits give low values 0.975 | locus YGL240W, strain doc1, hits give low values 1 | locus YGL248W, strain PDE1, hits give low values 0.967 | locus YGL253W, strain hxk2, hits give low values 1.01 | locus YGR135W, strain pre9, hits give low values 0.925 | locus YGR252W, strain gcn5, hits give low values 1.07 | locus YHR013C, strain ard1, hits give low values 0.955 | locus YHR027C, strain rpn1, hits give low values 1.01 | locus YHR030C, strain SLT2, hits give low values 0.975 and 0.933 | locus YHR079C, strain IRE1 (second series), hits give low values 0.969 | locus YHR079C, strain IRE1, hits give low values 0.92 | locus YHR094C, strain hxt1, hits give low values 0.981 | locus YHR129C, strain ARP1, hits give low values 0.974 | locus YHR142W, strain chs7, hits give low values 1 | locus YHR200W, strain rpn10, hits give low values 0.963 | locus YIL066C, strain RNR3, hits give low values 0.965 | locus YIL073C, strain SPO22, hits give low values 0.926 | locus YIL125W, strain kgd1, hits give low values 0.971 | locus YIR030C, strain dcg1, hits give low values 0.961 | locus YJL092W, strain hpr5, hits give low values 1 | locus YJL095W, strain BCK1 (second series), hits give low values 0.984 | locus YJL095W, strain BCK1, hits give low values 0.926 and 0.95 | locus YJL115W, strain asf1, hits give low values 0.982 | locus YJL129C, strain trk1, hits give low values 0.975 | locus YJL134W, strain LCB3, hits give low values 0.973 | locus YJL154C, strain vps35, hits give low values 0.985 | locus YJL164C, strain tpk1, hits give low values 0.99 | locus YJL166W, strain qcr8, hits give low values 0.995 | locus YJL168C, strain set2, hits give low values 0.97 | locus YJL187C, strain SWE1 (second series), hits give low values 0.961 | locus YJR043C, strain POL32, hits give low values 1.03 | locus YJR066W, strain TOR1, hits give low values 0.903
